Measurements as given in PubChem BioAssay (NCATS).
Inconclusive results are not listed. Unless noted, the call rests on the fitted dose curve; in most records, active means well fitted curve in either direction with a large enough effect (not every such curve was filed as active); inconclusive means small, poorly fitted or top-dose-only effect, or another doubt; inactive means flat fitted curve, though single readings scatter.

How the values were obtained:
[1] = AP1 Signaling Pathway (AID 357); settings: ME-180 AP-1-bla reporter, EGF-induced, beta-lactamase ratio, 5 h; at 17.2 µM (top of the series) unless noted; further: on the % scale 0 is the no-effect control and ±100 the full control effect
In short: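 AP-1-bla ME-180 cells with beta-lactamase reporter under AP-1 response element, stimulated with EC50 EGF; compounds titrated, 5 hours at 37 degrees Celsius. CCF4 read at 460/530 nm ratio; positive and negative modulators judged by AC50.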

[2] = Stat Signaling Pathway (AID 446); settings: ME-180 SIE beta-lactamase reporter, IL-6 stimulated, 5 h; at 17.2 µM (top of the series) unless noted;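 further: ME-180 cervical cancer cells given 40 pM IL-6 alongside compound; SIE-controlled beta-lactamase reporter measured as 460/530 nm FRET emission ratio; on the % scale 0 is the no-effect control and ±100 the full control effect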
In short: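 ME-180 cells carrying a SIE-driven beta-lactamase reporter are stimulated with 40 pM IL-6 for 5 h at 37C in the presence of compound. The 460/530 nm FRET substrate ratio is read after 2.5 h at RT. Data are normalised to 300 pM IL-6 and to 125 nM JAK inhibitor controls.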

[3] = target: Glucocorticoid receptor (Homo sapiens) (UniProt P04150); assay: GR-GFP Redistribution (AID 450;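 active means compounds whose dose series gives a full or clear partial fitted curve of increased nuclear translocation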; further: potency means the concentration at half of the fitted maximal effect)
Sequence of Glucocorticoid receptor (Homo sapiens) (P04150 whole entry, looked up): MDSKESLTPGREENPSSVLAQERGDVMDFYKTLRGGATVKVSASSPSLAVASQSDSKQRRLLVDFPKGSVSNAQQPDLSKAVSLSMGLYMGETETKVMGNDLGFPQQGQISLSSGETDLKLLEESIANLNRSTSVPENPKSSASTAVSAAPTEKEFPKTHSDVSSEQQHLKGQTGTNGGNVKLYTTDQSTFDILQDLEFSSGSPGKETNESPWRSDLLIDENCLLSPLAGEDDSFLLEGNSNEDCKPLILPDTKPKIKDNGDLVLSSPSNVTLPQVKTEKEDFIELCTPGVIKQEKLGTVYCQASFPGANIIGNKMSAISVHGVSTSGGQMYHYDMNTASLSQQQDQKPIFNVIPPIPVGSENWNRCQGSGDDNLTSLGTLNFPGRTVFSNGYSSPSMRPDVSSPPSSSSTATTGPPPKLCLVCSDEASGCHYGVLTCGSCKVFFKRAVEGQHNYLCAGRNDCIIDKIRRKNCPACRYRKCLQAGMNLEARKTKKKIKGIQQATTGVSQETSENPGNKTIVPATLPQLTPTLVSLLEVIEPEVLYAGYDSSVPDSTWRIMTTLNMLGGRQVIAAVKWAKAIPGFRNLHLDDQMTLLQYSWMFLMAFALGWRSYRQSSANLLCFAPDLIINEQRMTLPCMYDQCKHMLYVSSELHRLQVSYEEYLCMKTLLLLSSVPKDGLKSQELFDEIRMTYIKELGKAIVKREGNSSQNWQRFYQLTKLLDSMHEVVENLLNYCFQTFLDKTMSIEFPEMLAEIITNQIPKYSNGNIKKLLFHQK

COCCCNc1nc(-c2ccncc2)nc2ccccc12
inactive: activity change, negative = inhibition [1] -12.4% | activity, negative = inhibition [2] -12.9% | Potency [3] > 20.6 µM

CCOC(=O)c1[nH]c2ccc(OC)cc2c1NC(=O)CCN1CCN(Cc2ccccc2)CC1
inactive: activity change, negative = inhibition [1] -6.55% | activity, negative = inhibition [2] 4.87% | Potency [3] > 20.6 µM

Cc1ccc2[nH]c3c(c2c1)CN(C(=O)CN1CCCc2ccccc21)CC3
inactive: activity change, negative = inhibition [1] -22.5% | activity, negative = inhibition [2] -11.3% | Potency [3] > 20.6 µM

Cc1ccc2cc(CN(C(=O)c3ccco3)c3ccccc3C)c(=O)[nH]c2c1
inactive: activity change, negative = inhibition [1] -25.5% | activity, negative = inhibition [2] -12.8% | Potency [3] > 20.6 µM

C=CCOC(=O)C(C#N)c1nc2ccccc2nc1N1CCC(C(=O)OCC)CC1 (configuration not stated)
inactive: activity change, negative = inhibition [1] -17.2% | activity, negative = inhibition [2] -10.4% | Potency [3] > 20.6 µM

CCC1CCCCN1c1nc(-c2ccncc2)nc2ccccc12 (configuration not stated)
inactive: activity change, negative = inhibition [1] -20.7% | activity, negative = inhibition [2] -2.48% | Potency [3] > 20.6 µM

CCCCCn1c2nc3ccccc3nc2c2c(=O)n(CC(C)C)cnc21
inactive: activity change, negative = inhibition [1] 2.71% | activity, negative = inhibition [2] -12.9% | Potency [3] > 20.6 µM

COc1ccc(/C=C/C2=NC(=C\N(C)C)/C(=O)O2)cc1
inactive: activity change, negative = inhibition [1] -4.1% | activity, negative = inhibition [2] -0.663% | Potency [3] > 20.6 µM

Cn1c(OCc2cccnc2)nc2c1c(=O)n(Cc1ccc(Br)cc1)c(=O)n2C
inactive: activity change, negative = inhibition [1] -26.8% | activity, negative = inhibition [2] -27.6% | Potency [3] > 20.6 µM

CCOC(=O)c1nc2nc(C)c(Cl)c(=O)n2[nH]1
inactive: activity change, negative = inhibition [1] -6.21% | activity, negative = inhibition [2] 5.64% | Potency [3] > 20.6 µM

COc1ccccc1N1CCN(CCCCOc2ccc(F)cc2)CC1
inactive: activity change, negative = inhibition [1] 18.8% | activity, negative = inhibition [2] 5.73% | Potency [3] > 20.6 µM

CCOc1ccc(C2C=C(c3ccccc3)Nc3ncnn32)cc1 (configuration not stated)
inactive: activity change, negative = inhibition [1] -28.8% | activity, negative = inhibition [2] -2.5% | Potency [3] > 20.6 µM

CCOC(=O)c1ccc(N2C(=O)CC(Sc3nnc(C)s3)C2=O)cc1 (configuration not stated)
inactive: activity change, negative = inhibition [1] 6.1% | activity, negative = inhibition [2] 1.82% | Potency [3] > 20.6 µM

COC(=O)c1ccc(C2C(C(=O)c3cc4ccccc4o3)=C(O)C(=O)N2CCCN(C)C)cc1 (configuration not stated)
inactive: activity change, negative = inhibition [1] -0.991% | activity, negative = inhibition [2] -11.4% | Potency [3] > 20.6 µM

CN1C2C=C3C(C#N)=C(N)C(C#N)(C#N)[C@@H](c4ccsc4)[C@@H]3C1CC2 (some centres not stated)
inactive: activity change, negative = inhibition [1] 20.1% | activity, negative = inhibition [2] 3.71% | Potency [3] > 20.6 µM

N#Cc1nc(COc2ccccc2Cl)oc1NCc1ccc(F)cc1
inactive: activity change, negative = inhibition [1] -5.24% | activity, negative = inhibition [2] -20.3% | Potency [3] > 20.6 µM

CCOC(=O)C1CCN(c2nc3ccccc3nc2C(C#N)C(=O)OC(C)COC)CC1 (configuration not stated)
inactive: activity change, negative = inhibition [1] -6.33% | activity, negative = inhibition [2] -12.7% | Potency [3] > 20.6 µM

O=C(NCc1ccco1)c1cnn2c(C(F)(F)F)cc(-c3ccco3)nc12
inactive: activity change, negative = inhibition [1] -3.32% | activity, negative = inhibition [2] 10.1% | Potency [3] > 20.6 µM

Cc1cc(=O)oc2c(CN3CCC(C)CC3)c(O)c(Cl)cc12
inactive: activity change, negative = inhibition [1] 22.4% | activity, negative = inhibition [2] 7.86% | Potency [3] > 20.6 µM

CCN(CC)c1ccc(C2Nc3cccc4cccc(c34)N2)c(O)c1
inactive: activity change, negative = inhibition [1] -17.3% | activity, negative = inhibition [2] -17.7% | Potency [3] > 20.6 µM

Cn1c(N2CCOCC2)nc2c1c(=O)n(Cc1ccc(Cl)cc1)c(=O)n2C
inactive: activity change, negative = inhibition [1] 1.13% | activity, negative = inhibition [2] 23.9% | Potency [3] > 20.6 µM

COc1ccc2c(c1OC)C(=O)N1c3ccccc3C(=O)N(c3ccccc3)C21 (configuration not stated)
inactive: activity change, negative = inhibition [1] -9.35% | activity, negative = inhibition [2] 0.163% | Potency [3] > 20.6 µM

CCCSc1nc(N2CCOCC2)c2c(c1C#N)CCCC2
inactive: activity change, negative = inhibition [1] 20.8% | activity, negative = inhibition [2] -3.09% | Potency [3] > 20.6 µM

Oc1c(C=Nc2cccnc2)sc2ccccc12
inactive: activity change, negative = inhibition [1] 8.1% | activity, negative = inhibition [2] -3.68% | Potency [3] > 20.6 µM

C=CCn1c(SCC(=O)OC)nc2sc3c(c2c1=O)CCN(C)C3
inactive: activity change, negative = inhibition [1] -12.5% | activity, negative = inhibition [2] 2.28% | Potency [3] > 20.6 µM

c1ccc2c(NCC3CCCO3)nc(-c3ccncc3)nc2c1 (configuration not stated)
inactive: activity change, negative = inhibition [1] -9.19% | activity, negative = inhibition [2] 4.85% | Potency [3] > 20.6 µM

CN(Cc1c(O)ccc2c1oc(=O)c1ccccc12)C1CCCCC1
inactive: activity change, negative = inhibition [1] 2.27% | activity, negative = inhibition [2] 4.77% | Potency [3] > 20.6 µM

c1ccc2c(N3CCCCC3)nc(N3CCCCC3)nc2c1
inactive: activity change, negative = inhibition [1] 21.1% | activity, negative = inhibition [2] -3.49% | Potency [3] > 20.6 µM

Cc1cccc(OCC(=O)N2CCC(N3CCCCCC3)CC2)c1
inactive: activity change, negative = inhibition [1] 4.73% | activity, negative = inhibition [2] 5.82% | Potency [3] > 20.6 µM

COc1cc(/C=N/O)ccc1OCc1ccc(C(=O)O)cc1
inactive: activity change, negative = inhibition [1] -13.9% | activity, negative = inhibition [2] -11.7% | Potency [3] > 20.6 µM

CCCCc1c(O)nc(SCCN(C)C)n(-c2ccccc2)c1=O
inactive: activity change, negative = inhibition [1] 10% | activity, negative = inhibition [2] 2.07% | Potency [3] > 20.6 µM

CC(C)Cc1nc(N2CCN(C(=O)Cc3ccccc3)CC2)c(C#N)c2c1COC(C)(C)C2
inactive: activity change, negative = inhibition [1] -5.38% | activity, negative = inhibition [2] -23.7% | Potency [3] > 20.6 µM

CCOC(=O)/C=c1\s/c(=C(\C#N)C(=O)OCC)n(-c2ccccc2)c1=O
inactive: activity change, negative = inhibition [1] 2.08% | activity, negative = inhibition [2] -22.2% | Potency [3] > 20.6 µM

CCCOc1cc(CN2CCCCC2)cc(C(C)=O)c1
inactive: activity change, negative = inhibition [1] 27.9% | activity, negative = inhibition [2] 7.32% | Potency [3] > 20.6 µM

COCCCNC(=O)c1c(N)n(/N=C/c2ccccn2)c2nc3ccccc3nc12
inactive: activity change, negative = inhibition [1] -25.1% | activity, negative = inhibition [2] -10.3% | Potency [3] > 20.6 µM

CCOC(=O)C1CCN(c2nc3ccccc3nc2C(C#N)C(=O)OCCOC)CC1 (configuration not stated)
inactive: activity change, negative = inhibition [1] -17.6% | activity, negative = inhibition [2] -9.08% | Potency [3] > 20.6 µM

C=CCN(CC=C)c1nc2ccccc2nc1C(C#N)C(=O)OC(C)C (configuration not stated)
inactive: activity change, negative = inhibition [1] -13.3% | activity, negative = inhibition [2] -28.3% | Potency [3] > 20.6 µM

CCOC(=O)C1=Nc2ccccc2C1=[N+]=[N-]
inactive: activity change, negative = inhibition [1] -19% | activity, negative = inhibition [2] -23.9% | Potency [3] > 20.6 µM

O=c1c2ccccc2[nH]c(=S)n1CCN1CCC(=C(c2ccc(F)cc2)c2ccc(F)cc2)CC1
inactive: activity change, negative = inhibition [1] 10.4% | activity, negative = inhibition [2] -6.03% | Potency [3] > 20.6 µM

COc1cccc(-c2nc(NCCN3CCOCC3)c3ccccc3n2)c1O
inactive: activity change, negative = inhibition [1] -15.3% | activity, negative = inhibition [2] 6.04% | Potency [3] > 20.6 µM

CCCCCSc1nc(N2CCOCC2)c2c(c1C#N)CC(C)(C)OC2
inactive: activity change, negative = inhibition [1] -13.1% | activity, negative = inhibition [2] 9.95% | Potency [3] > 20.6 µM

CCOc1ccc(C2=Nn3c(nnc3-c3ccccn3)SC2)cc1
inactive: activity change, negative = inhibition [1] -11.7% | activity, negative = inhibition [2] 3.43% | Potency [3] > 20.6 µM

COc1cccc(NC(=O)C2CC(=O)n3cnnc3S2)c1 (configuration not stated)
inactive: activity change, negative = inhibition [1] -17.5% | activity, negative = inhibition [2] -7.33% | Potency [3] > 20.6 µM

CCn1cc(C(=O)NCCc2ccccc2)c(=O)c2cc(F)c(N3CCN(C)CC3)cc21
inactive: activity change, negative = inhibition [1] -9.7% | activity, negative = inhibition [2] -5.45% | Potency [3] > 20.6 µM

c1ccc2c(c1)CCOC2CNCCCN1CCCCC1 (configuration not stated)
inactive: activity change, negative = inhibition [1] -0.837% | activity, negative = inhibition [2] 2.31% | Potency [3] > 20.6 µM

COc1cc(OC)cc(C(=O)N2CCC(N3CCCCCC3)CC2)c1
inactive: activity change, negative = inhibition [1] -0.714% | activity, negative = inhibition [2] 0.747% | Potency [3] > 20.6 µM

CC1(C)Cc2c(sc3nc4n(c(=N)c23)CCCCC4)CO1
inactive: activity change, negative = inhibition [1] 19.2% | activity, negative = inhibition [2] 3.32% | Potency [3] > 20.6 µM

Cc1c(N=Cc2c(O)n(C3CCCCC3)c(=O)[nH]c2=O)c(=O)n(-c2ccccc2)n1C
inactive: activity change, negative = inhibition [1] -6.37% | activity, negative = inhibition [2] -1.79% | Potency [3] > 20.6 µM

CCOC(=O)COn1c(=O)c(-c2ccco2)[n+]([O-])c2ccccc21
inactive: activity change, negative = inhibition [1] -20.1% | activity, negative = inhibition [2] 12.3% | Potency [3] > 20.6 µM

O=C(c1ccccc1F)N1CCC(N2CCCCCC2)CC1
inactive: activity change, negative = inhibition [1] -3.96% | activity, negative = inhibition [2] 2.78% | Potency [3] > 20.6 µM

COc1ccc2c(c1OC)C(=O)N1c3ccccc3C(=O)N(c3ccc(F)cc3)C21 (configuration not stated)
inactive: activity change, negative = inhibition [1] -3.68% | activity, negative = inhibition [2] -12.3% | Potency [3] > 20.6 µM

CCC(CC)c1nc2cc(OC)c(OC)cc2c(=O)o1
inactive: activity change, negative = inhibition [1] -1.43% | activity, negative = inhibition [2] -3.88% | Potency [3] > 20.6 µM

CCN(CC)c1nc(-c2cccc(OC)c2O)nc2ccccc12
inactive: activity change, negative = inhibition [1] -20.9% | activity, negative = inhibition [2] -20% | Potency [3] > 20.6 µM

CCCCCCCCCCCCCCCC(O)C(N)CO (configuration not stated)
inactive: activity change, negative = inhibition [1] -23.5% | activity, negative = inhibition [2] 7.16% | Potency [3] > 20.6 µM

CCOC(=O)c1c2c(c(=S)n(-c3ccccc3)c1N)CCC2
inactive: activity change, negative = inhibition [1] -21.8% | activity, negative = inhibition [2] -15.9% | Potency [3] > 20.6 µM

CCCCCNC(=O)C(C#N)c1nc2ccccc2nc1N1CC(C)OC(C)C1 (configuration not stated)
inactive: activity change, negative = inhibition [1] -18.2% | activity, negative = inhibition [2] -11.4% | Potency [3] > 20.6 µM

COc1ccc(C2C(C#N)=C(SC)NC3=C2C(=O)CC(C)(C)C3)cc1 (configuration not stated)
inactive: activity change, negative = inhibition [1] -6.47% | activity, negative = inhibition [2] -6.08% | Potency [3] > 20.6 µM

Cc1cccc(C)c1OCC(O)CNS(=O)(=O)c1ccccc1C(=O)N1CCCCC1 (configuration not stated)
inactive: activity change, negative = inhibition [1] -10.2% | activity, negative = inhibition [2] -0.145% | Potency [3] > 20.6 µM

C=CCOc1ccc(/C(O)=C2\C(=O)C(=O)N(CCN(C)C)C2c2cccs2)cc1 (configuration not stated)
inactive: activity change, negative = inhibition [1] -5.42% | activity, negative = inhibition [2] -3.79% | Potency [3] > 20.6 µM
